Experimental data taken from PubChem BioAssay AID1159580 (chemical genetic matrix, 2015).
“And” between values parts separate entries of the source, which are not always exact repeats. Identical values can stand only once. In all, about 5,500 compounds went through this assay and about 2,000 (36%) were called active. Not shown: some 18% with an inconclusive outcome. Rule as the data show it: active = normalized growth mostly below about 0.91 (no sharp cut-off); inconclusive = no clear call, values can overlap the other calls; inactive = mostly above about 0.92. The list shows a part of the results.

Experiment: chemical genetic growth profiling, strain panel (AID 1159580);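 also: tested at 20 µM; growth read once vehicle control cultures reached saturation at 30 °C; 1 = growth at the plate median or of vehicle wells; lower values mean less growth of the strain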
Conditions: growth OD

Measured: normalized growth

OC(CCN1CCCCC1)(c1ccccc1)C1CCCCC1 (stereo unspecified)
inactive: S. cerevisiae deletion strains, locus YJR075W, strain HOC1, hits give low values 1.01 and 0.98 | S. cerevisiae deletion strains, locus YKL009W, strain mrt4, hits give low values 0.999 | S. cerevisiae deletion strains, locus YKL068W, hits give low values 0.997 | S. cerevisiae deletion strains, locus YKL085W, strain MDH1 (second series), hits give low values 0.998 | S. cerevisiae deletion strains, locus YKL085W, strain MDH1, hits give low values 0.998 | S. cerevisiae deletion strains, locus YKL160W, strain elf1, hits give low values 0.96 | S. cerevisiae deletion strains, locus YKL190W, strain CNB1, hits give low values 1.01 | S. cerevisiae deletion strains, locus YKR001C, strain vps1, hits give low values 0.985 | S. cerevisiae deletion strains, locus YKR026C, strain gcn3, hits give low values 0.971 | S. cerevisiae deletion strains, locus YKR091W, strain srl3, hits give low values 0.978 | S. cerevisiae deletion strains, locus YLL001W, strain dnm1, hits give low values 0.918 | S. cerevisiae deletion strains, locus YLL026W, hits give low values 0.981 | S. cerevisiae deletion strains, locus YLL041C, strain sdh2, hits give low values 0.975 | S. cerevisiae deletion strains, locus YLR027C, strain aat2, hits give low values 0.954 | S. cerevisiae deletion strains, locus YLR039C, strain RIC1, hits give low values 1.12 | S. cerevisiae deletion strains, locus YLR058C, strain SHM2, hits give low values 1.01 | S. cerevisiae deletion strains, locus YLR102C, strain apc9, hits give low values 0.995 | S. cerevisiae deletion strains, locus YLR113W, strain HOG1, hits give low values 0.991 | S. cerevisiae deletion strains, locus YLR221C, strain rsa3, hits give low values 1.01 | S. cerevisiae deletion strains, locus YLR258W, strain gsy2, hits give low values 0.992 | S. cerevisiae deletion strains, locus YLR262C, strain YPT6 (second series), hits give low values 0.989 | S. cerevisiae deletion strains, locus YLR262C, strain YPT6, hits give low values 1.1 | S. cerevisiae deletion strains, locus YLR268W, strain sec22, hits give low values 0.98 | S. cerevisiae deletion strains, locus YLR320W, strain mms22, hits give low values 0.961 | S. cerevisiae deletion strains, locus YLR330W, strain CHS5, hits give low values 1.01 | S. cerevisiae deletion strains, locus YLR342W, strain FKS1 (second series), hits give low values 1 | S. cerevisiae deletion strains, locus YLR342W, strain FKS1, hits give low values 0.959 | S. cerevisiae deletion strains, locus YLR357W, strain rsc2, hits give low values 0.939 | S. cerevisiae deletion strains, locus YLR370C, strain arc18, hits give low values 0.974 | S. cerevisiae deletion strains, locus YLR371W, strain rom2, hits give low values 1 | S. cerevisiae deletion strains, locus YLR384C, strain iki3, hits give low values 0.961 | S. cerevisiae deletion strains, locus YLR418C, strain cdc73, hits give low values 0.966 | S. cerevisiae deletion strains, locus YML016C, strain PPZ1, hits give low values 1.01 | S. cerevisiae deletion strains, locus YML032C, strain rad52, hits give low values 0.986 | S. cerevisiae deletion strains, locus YML120C, strain ndi1, hits give low values 0.97 | S. cerevisiae deletion strains, locus YML124C, strain tub3, hits give low values 0.997 | S. cerevisiae deletion strains, locus YMR058W, strain fet3, hits give low values 0.964 | S. cerevisiae deletion strains, locus YMR078C, strain ctf18, hits give low values 0.998 | S. cerevisiae deletion strains, locus YMR125W, strain sto1, hits give low values 0.977 | S. cerevisiae deletion strains, locus YMR129W, hits give low values 0.98 | S. cerevisiae deletion strains, locus YMR205C, strain PFK2, hits give low values 0.955 | S. cerevisiae deletion strains, locus YMR223W, strain ubp8, hits give low values 1.01 | S. cerevisiae deletion strains, locus YMR231W, strain pep5, hits give low values 0.973 | S. cerevisiae deletion strains, locus YMR263W, strain SAP30, hits give low values 1.01 and 0.983 | S. cerevisiae deletion strains, locus YMR307W, strain GAS1, hits give low values 1.01 and 0.985 | S. cerevisiae deletion strains, locus YNL067W, strain RPL9B, hits give low values 1 | S. cerevisiae deletion strains, locus YNL071W, strain lat1, hits give low values 0.98 | S. cerevisiae deletion strains, locus YNL128W, strain TEP1, hits give low values 1.02 | S. cerevisiae deletion strains, locus YNL153C, strain GIM3, hits give low values 1 | S. cerevisiae deletion strains, locus YNL175C, strain NOP13, hits give low values 1.01 | S. cerevisiae deletion strains, locus YNL183C, strain NPR1, hits give low values 0.935 | S. cerevisiae deletion strains, locus YNL197C, strain WHI3, hits give low values 1.03 | S. cerevisiae deletion strains, locus YNL209W, strain ssb2, hits give low values 0.993 | S. cerevisiae deletion strains, locus YNL224C, strain SQS1, hits give low values 0.998 | S. cerevisiae deletion strains, locus YNL233W, strain BNI4, hits give low values 0.998 | S. cerevisiae deletion strains, locus YNL248C, strain rpa49, hits give low values 0.995 | S. cerevisiae deletion strains, locus YNL250W, strain rad50, hits give low values 0.999 | S. cerevisiae deletion strains, locus YNL271C, strain bni1, hits give low values 0.989 | S. cerevisiae deletion strains, locus YNL298W, strain CLA4, hits give low values 1.02 | S. cerevisiae deletion strains, locus YNL307C, strain MCK1, hits give low values 0.998 | S. cerevisiae deletion strains, locus YNL322C, strain KRE1 (second series), hits give low values 0.976 | S. cerevisiae deletion strains, locus YNL322C, strain KRE1, hits give low values 1.01 | S. cerevisiae deletion strains, locus YNR049C, strain mso1, hits give low values 0.967 | S. cerevisiae deletion strains, locus YNR052C, strain pop2, hits give low values 1 | S. cerevisiae deletion strains, locus YOL006C, strain TOP1, hits give low values 0.951 | S. cerevisiae deletion strains, locus YOL012C, strain htz1 0.776 | S. cerevisiae deletion strains, locus YOL147C, strain pex11, hits give low values 0.994 | S. cerevisiae deletion strains, locus YOR001W, strain rrp6, hits give low values 0.949 | S. cerevisiae deletion strains, locus YOR061W, strain CKA2, hits give low values 1.01 | S. cerevisiae deletion strains, locus YOR069W, strain VPS5, hits give low values 1.01 | S. cerevisiae deletion strains, locus YOR070C, strain gyp1, hits give low values 0.986 | S. cerevisiae deletion strains, locus YOR080W, strain dia2, hits give low values 0.971 | S. cerevisiae deletion strains, locus YOR083W, strain WHI5 (second series), hits give low values 0.994 | S. cerevisiae deletion strains, locus YOR083W, strain WHI5, hits give low values 0.951 | S. cerevisiae deletion strains, locus YOR106W, strain vam3, hits give low values 0.936 | S. cerevisiae deletion strains, locus YOR136W, strain idh2, hits give low values 1 | S. cerevisiae deletion strains, locus YOR144C, strain elg1, hits give low values 0.993 | S. cerevisiae deletion strains, locus YOR184W, strain ser1, hits give low values 1.01 | S. cerevisiae deletion strains, locus YOR231W, strain MKK1, hits give low values 0.984 | S. cerevisiae deletion strains, locus YOR265W, strain rbl2, hits give low values 0.983 | S. cerevisiae deletion strains, locus YOR270C, strain vph1, hits give low values 0.849 | S. cerevisiae deletion strains, locus YOR290C, strain snf2, hits give low values 0.989 | S. cerevisiae deletion strains, locus YOR316C, strain cot1, hits give low values 1 | S. cerevisiae deletion strains, locus YPL051W, strain arl3, hits give low values 0.984 | S. cerevisiae deletion strains, locus YPL055C, strain LGE1, hits give low values 1.03 and 0.971 | S. cerevisiae deletion strains, locus YPL078C, strain atp4, hits give low values 0.931 | S. cerevisiae deletion strains, locus YPL106C, strain sse1, hits give low values 1.01 | S. cerevisiae deletion strains, locus YPL240C, strain hsp82, hits give low values 0.976 | S. cerevisiae deletion strains, locus YPL241C, strain CIN2, hits give low values 1.01 | S. cerevisiae deletion strains, locus YPL256C, strain CLN2, hits give low values 0.962 | S. cerevisiae deletion strains, locus YPR119W, strain clb2, hits give low values 0.998 | S. cerevisiae deletion strains, locus YPR141C, strain kar3, hits give low values 1.01 | S. cerevisiae deletion strains, locus YPR163C, strain tif3, hits give low values 0.988 | S. cerevisiae deletion strains, locus YPR167C, strain met16, hits give low values 0.998 | S. cerevisiae deletion strains, strain wtn01, hits give low values 0.993 | S. cerevisiae strains, strain wild type, hits give low values 1.01
